The record followed here is ChEMBL document CHEMBL3988442, “University of Dundee, Small-Polar-MMV Screening Library” (2021).

Hit rate of the full screen: of about 69,000 compounds, about 1,000 (1.4%) showed an effect of 50% or more. The sample holds strong results, similar compounds and a random draw of the others, so the mix is not that of the screen.

The test system of the assay is Leishmania donovani. Nature of the assay: Leishmania intramacrophage assay. Details: scale not given: in the data most compounds retested in dose-response had high values. Format: functional, organism-based.

Turning to `Cc1nc(NC2(CN3CCCCC3)CCCCC2)c2cnn(C)c2n1`, the “Percent Effect” value (30.3 µM, […]) was found to be 21.44%.
Take `COCC1(Nc2nc(C)nc3c2cnn3C)CCCC1`: for the setting “30.3 µM, […]”, the “Percent Effect” value was 32.37%.
As to `CCOc1ccccc1C1=CCN(C(=O)C2CCN(C)C(=O)C2)CC1` (configuration not stated), under “30 µM”, the “Percent Effect” value is on record as -1.516%.
Take `O=C1CC(NCc2cccc(O)c2)CN1CCc1cccc(Cl)c1` (configuration not stated): the “Percent Effect” value (30.3 µM, […]) is on record as 24.84%.
In the case of `Cc1nnc(NC(=O)C2CSCN2C(=O)C2CCCC2)s1` (configuration not stated), the “Percent Effect” value (30.3 µM, […]) is listed as -31.76%.
Still for that read-out and setting: the same measure for `O=C(O)c1cc(-c2ccn(CC3CC3)n2)n2ccccc12`: 20%.
The same measure, in the same setting: next, `O=C(c1cc(-c2ccn(CC3CC3)n2)n2ccccc12)N1CCOCC1`: 88.37%; `O=C(c1cc(-c2ccn(CC3CC3)n2)n2ccccc12)N1CCCO1`: 27.45%.
`O=C(c1ccc(NCc2ccco2)nc1)N1CCc2ccccc21`: the “Percent Effect” value (30.3 µM, […]) is given as -1.41%.
On the same count and under the same terms, the same measure for `Fc1ccc2[nH]c3c(c2c1)CCN1C(c2ccncc2)N2CCC31CC2` (configuration not stated): 86.05%; for `Fc1ccc2[nH]c3c(c2c1)CCN1C(c2ccccn2)N2CCC31CC2` (configuration not stated): 22.17%.
Still for that read-out and setting: the same measure for `CC(=O)NC1CCCc2c1[nH]c1ccc(F)cc21` (configuration not stated): 4.787%; for `O=C(OCc1ccccc1)N1CC[C@H]2CC(CO)O[C@@H]2C1` (some centres not stated): -47.27%; for `CN1CCC(n2nc(Cc3cccc(Cl)c3)nc2Cn2ccnc2)CC1`: 15.54%.
On the same count and under the same terms, the same measure for `Cc1noc(C)c1CCCNC(=O)C1CCN(C(=O)C2CC2)CC1`: -2.423%.
On to `CC(C)Cc1noc(C2CCCN(C(=O)CCc3cnn(C)c3)C2)n1` (configuration not stated), for which the “Percent Effect” value (30.3 µM, […]) was found to be 5.747%.
Consider `CCCN1CCC(NC(=O)Nc2ccc(OC)c(OC)c2)CC1`, for which the “Percent Effect” value (30.3 µM, […]) worked out at 8.2%.
Same read-out and setting: the same measure for `CCCN1CCC(NC(=O)c2csc(C)c2-c2ccccc2)CC1`: 11.13%; for `CCCN1CCC(Nc2cc(-c3ccccc3)ccc2OC)CC1`: 94.4%; for `Cc1ccc(C2CCCN(C(=O)c3cnn(C)c3)C2)nc1` (configuration not stated): -15.16%.
On to `O=C(c1cc(Cl)ccc1F)N1CCCC1Cn1cccn1` (configuration not stated), for which, where the note is “30 µM”, the “Percent Effect” value is recorded as -22.81%.
Turning to `COc1cc(NCc2ccncc2)c(-c2nn[nH]n2)cc1OC`, where the note is “30.3 µM, […]”, the “Percent Effect” value was -13.14%.
On the same count and under the same terms, the same measure for `COCCN1C(=O)CCC12CCN(C(=O)CNC(C)=O)CC2`: 21.99%; for `COc1cc(-c2cc(C3CCOC3)c(C#N)c(N)n2)ccc1O` (configuration not stated): 14.88%; for `COc1ccc2c(c1)c(-c1nc(N(C)C)ncc1CN)cn2C`: 97.85%.
Regarding `COc1ccc2c(c1)c(-c1nc(C)ncc1CN)cn2C`, where the note is “30.3 µM, […]”, the “Percent Effect” value came out at 49%.
On the same count and under the same terms, next, `COCC(=O)NCc1cnc(C)nc1-c1cn(C)c2ccc(OC)cc12`: 7.699%.
On the same count and under the same terms, the same measure for `Cc1ccccc1C(C)NC(=O)CN1CCN(Cc2ccc(Br)s2)CC1` (configuration not stated): -13.55%.
`CCn1cc(NC(=O)NCc2ccc3c(c2)OCO3)cn1`: the “Percent Effect” value (30 µM) came out at 18.35%.
As for `Cc1ncsc1CN1C[C@@H]2COC[C@]2(C(=O)NC2CC(F)(F)C2)C1.O=C(O)C(F)(F)F`, the “Percent Effect” value (30.3 µM, […]) came to 30.87%.
The same measure, in the same setting: the same measure for `O=C(NC1CC(F)(F)C1)[C@]12COC[C@H]1CN(Cc1ccsc1)C2`: 55.66%.
On the same count and under the same terms, next, `O=C(NC1CC(F)(F)C1)[C@]12COC[C@H]1CN(Cc1ccccc1)C2.O=C(O)C(F)(F)F`: 18.84%; `CNS(=O)(=O)c1cccc(C(C)NCc2ccc(C)c(C)c2)c1` (configuration not stated): 17.01%.
For `CN(C)C(=O)N1CC2(CCNCC2)c2cc(Cl)ccc21.Cl`, for the setting “30.3 µM, […]”, the “Percent Effect” value is listed as -49.76%.
Still for that read-out and setting: next, `Cl.Cl.O=C([C@H]1CCCN1)N1CC2(CCNCC2)c2cc(Cl)ccc21`: 35.2%; `Cl.O=C(c1ccccc1F)N1CC2(CCNCC2)c2cc(Cl)ccc21`: 46.46%.
The same measure, in the same setting: the same measure for `CC(C)C[C@H](N)C(=O)N1CC2(CCNCC2)c2cc(Cl)ccc21.Cl.Cl`: 94.41%; for `C[C@@H](N)C(=O)N1CC2(CCNCC2)c2cc(Cl)ccc21.Cl.Cl`: 18.29%.
With `CCOC(=O)N1CC2(CCNCC2)c2cc(Cl)ccc21.Cl`, the “Percent Effect” value (30.3 µM, […]) was 67.51%.
Same read-out and setting: the same measure for `Cc1ccc2c(c1)C1(CCNCC1)CN2C(=O)C(C)C`: 17.68%; for `Cl.Cl.O=C([C@@H]1CSCN1)N1CC2(CCNCC2)c2cc(Cl)ccc21`: 30.82%.
`CCc1noc(C)c1C(=O)N(C)Cc1ncc(C)c(OC)c1C`: where the note is “30 µM, 30.03 µM”, the “Percent Effect” value is 17.33%.
Same read-out and setting: next, `CN(CCCC#N)C1CCCN(Cc2noc(C3CC3)n2)C1` (configuration not stated): 35.66%.
Turning to `Cc1cccnc1CC(C)N(C)C(=O)c1cccs1` (configuration not stated), the “Percent Effect” value (30.3 µM, […]) is listed as 22.03%.
Consider `CNC(=O)c1cnc(/C=C/c2cc(OC)c(O)c(OC)c2)s1`, for which, for the setting “30.3 µM, […]”, the “Percent Effect” value worked out at 3.705%.
As for `CCn1cc(NC(=O)C(C)n2ncc(Cl)c2C)c(C(=O)NCC(C)C)n1` (configuration not stated), the “Percent Effect” value (30.3 µM, […]) is 23.51%.
Take `CC(Oc1ccc2c(c1)OCO2)C(=O)N1CCC(N2CCCC2)CC1` (configuration not stated): for the setting “30.3 µM, […]”, the “Percent Effect” value turned out to be 30.73%.
Regarding `CCN(Cc1nonc1C)C(=O)c1ccc(Br)o1`, the “Percent Effect” value (30.3 µM, […]) is 25.68%.
Still for that read-out and setting: next, `O=C(O)C(F)(F)F.O=C1[C@H]2CN(CC3CCOCC3)C[C@H]2CN1Cc1cccc(F)c1`: 2.876%; `CN1CCC2(CCCN(c3nccc(C(F)(F)F)n3)C2)CC1.O=C(O)C(F)(F)F`: 21.14%.
In the case of `CC(C)N1CCC2(CCCN(c3nccc(C(F)(F)F)n3)C2)CC1.O=C(O)C(F)(F)F`, the “Percent Effect” value (30.3 µM, […]) came to 54.65%.
Same read-out and setting: the same measure for `O=C(O)C(F)(F)F.O=C(O)C(F)(F)F.c1cnc(N2CCCC3(CCN(c4ncccn4)C3)C2)nc1` (configuration not stated): 12.64%.
